Screening results deposited in PubChem by National Center for Advancing Translational Sciences (NCATS).
DT40 TDP1 no CPT – qHTS for Inhibitors of human tyrosyl-DNA phosphodiesterase 1 (TDP1): qHTS in cells in absence of CPT; DT40 Tdp1-/- hTDP1 cells, no CPT, ATP luminescence, 48 h; Potency, µM (highest dose often 46.2 µM), hits mostly inhibitors; 420,000 tested, 15% active; AID 686978, 2013; also: nearly all actives have a fitted effect of over 55% in size
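Compound effects on proliferation are scored in DT40 Tdp1-/-;hTDP1 cells in the absence of CPT. ATP levels (CellTiter-Glo luminescence) are recorded after a ≥48 hr, 37 °C incubation.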
TDP1 block – TDP1 (human) enzyme inhibition; Q9NUW8; recombinant TDP1, AlphaScreen DNA substrate cleavage; Potency, µM (titrated, usually from 130 µM), usual class: inhibitors; 350,000 tested, 0.28% active; AID 485290; also: nearly all actives have a fitted effect of over 40% in size
Target sequence (Q9NUW8 whole entry, looked up): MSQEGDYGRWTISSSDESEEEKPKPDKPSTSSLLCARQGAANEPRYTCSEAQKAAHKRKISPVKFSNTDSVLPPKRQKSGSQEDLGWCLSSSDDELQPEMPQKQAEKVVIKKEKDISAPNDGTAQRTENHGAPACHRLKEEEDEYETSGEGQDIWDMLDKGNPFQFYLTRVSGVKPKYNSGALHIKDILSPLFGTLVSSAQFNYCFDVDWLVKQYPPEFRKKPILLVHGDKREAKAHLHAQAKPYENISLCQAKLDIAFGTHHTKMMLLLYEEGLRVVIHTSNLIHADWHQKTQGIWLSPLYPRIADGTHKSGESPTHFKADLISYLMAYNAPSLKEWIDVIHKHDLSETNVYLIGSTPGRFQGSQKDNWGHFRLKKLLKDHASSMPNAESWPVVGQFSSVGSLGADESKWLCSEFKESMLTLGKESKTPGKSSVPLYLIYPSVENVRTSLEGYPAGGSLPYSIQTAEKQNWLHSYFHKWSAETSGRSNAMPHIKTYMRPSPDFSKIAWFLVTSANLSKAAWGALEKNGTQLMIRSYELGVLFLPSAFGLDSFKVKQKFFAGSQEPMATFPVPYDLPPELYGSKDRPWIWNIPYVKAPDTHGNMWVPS
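Here, a 5' biotin and 3' phosphotyrosine-FITC DNA oligonucleotide reports Tdp1 activity: intact substrate bridges AlphaScreen beads, while cleavage leaves a 3' phosphate and drops signal. All incubations at room temperature.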
ELG1 DNA repair – ELG1-dependent DNA repair inhibition. HEK293T ELG1-luciferase reporter, luminescence, 16 h; DNA damage induced by 5-fluorouridine. Potency, µM (series often up to 46.1 µM), actives largely listed as inhibitors. 330,000 tested, 2.3% active; also: nearly all actives have a fitted effect of over 55% in size
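Cells (2,000 per well) received 5-fluorouridine plus test compound or DMSO and were incubated 16 hr at 37 °C, 5% CO2. Luciferase activity was read by luminescence 30 min after ONE-Glo addition; signal suppression marked inhibition of damage-induced ELG1 function.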
DT40 TDP1 CPT – growth inhibition of DT40 Tdp1-/-;hTDP1 cells with camptothecin (screen for TDP1 inhibitors) | Potency, µM (titrated, usually from 46.2 µM), most hits filed as inhibitors | AID 686979 | 420,000 tested, 12% active | chicken DT40 Tdp1-/-;hTDP1 cells + 20 nM CPT, ATP luminescence, 48 h; also: nearly all actives have a fitted effect of over 55% in size
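Cell growth measured by CellTiter-Glo luminescence after a minimum 48 h, 37 C compound exposure with 20 nM CPT in Tdp1-knockout DT40 cells stably expressing hTDP1, seeded 400/well; qHTS titration format.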
IL-1B inflam inh – inflammasome signaling inhibition, IL-1 beta readout; 360,000 tested, 4.7% active; AID 743279; THP-1 LPS/ATP IL-1B secretion, AlphaLISA, 16 h; hits give low values; activity change, % at 57.5 µM; in the data active = activity change below about -50%; inconclusive = mostly about -30% to -49%
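Secreted IL-1B measured by AlphaLISA bead assay after 16 h compound exposure of THP-1 cells; compounds (final up to 57.5 uM) added 1 h before LPS (250 ng/mL) and ATP (1.25 mM) stimulation; lower signal means less secretion.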
Giardia kill – Giardia lamblia killing; Giardia lamblia trophozoite viability; activity change, % at 7.66 µM, hits read low; 340,000 tested, 0.15% active; in the data active = activity change below about -80%; inconclusive = between about -30% and that limit;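 also: parasites exposed to compound for two days anaerobically before the ATP read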
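Luminescence from cellular ATP indicates surviving trophozoites (100 cells/well) following 48 hrs anaerobic compound treatment at 37 deg C; signal develops 15-30 min at room temperature.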
A number is an active result; [ ] = another dose, or the depositor's remark. Most compounds without a hit are left out; they make up all but 19% or so of the library. Unless noted, calls follow the shape of the dose curve; as a rule, active = well fitted curve in the direction sought with a large enough effect; inconclusive = small, poorly fitted or top-dose-only effect, or another doubt; inactive = no such curve, though single readings can be large; an effect the other way counts as inactive or inconclusive.

Screening O=C(CN1C(=O)C2C3C=CC(C4CC34)C2C1=O)OCC(=O)c1ccccc1 (centres undefined) returned DT40 TDP1 no CPT inactive, TDP1 block inactive, ELG1 DNA repair inactive, DT40 TDP1 CPT inactive, IL-1B inflam inh inactive and Giardia kill inactive.
`COc1ccc(CC(=O)Nc2ccc(-c3noc(-c4ccccc4OC)n3)cc2)cc1` gave DT40 TDP1 no CPT inconclusive, TDP1 block inactive, ELG1 DNA repair inactive, DT40 TDP1 CPT inconclusive, IL-1B inflam inh -63 and Giardia kill inactive.
For CCOc1ccc(-c2c(=O)n(OCC)c3ccccc3[n+]2[O-])cc1 the results were DT40 TDP1 no CPT inactive, ELG1 DNA repair inactive, DT40 TDP1 CPT inactive, IL-1B inflam inh inactive and Giardia kill inactive.
Screening Cc1nc(C(=O)NCCC(C)C)sc1C1(C)CC(c2ccccc2)=NO1 (centres undefined) returned DT40 TDP1 no CPT inactive, TDP1 block inactive, ELG1 DNA repair 13µM, DT40 TDP1 CPT inactive, IL-1B inflam inh inactive and Giardia kill inactive.
Screening Cc1ccc2c(c1)N(CC(=O)NCC1CCCO1)C(=O)C(C(C)C)O2 (centres undefined) returned DT40 TDP1 no CPT inactive, ELG1 DNA repair inactive, DT40 TDP1 CPT inactive, IL-1B inflam inh inactive and Giardia kill inactive.
`CCCc1nc2c(C)cc(Br)cn2c1Cc1ccc(OC)cc1C` gave DT40 TDP1 no CPT 21µM, DT40 TDP1 CPT inconclusive and IL-1B inflam inh inactive.
Cc1cc(C)n2nc(N)c(N=Nc3cccc(Cl)c3)c2n1 was read as DT40 TDP1 no CPT inconclusive, TDP1 block inactive, ELG1 DNA repair inactive, DT40 TDP1 CPT inactive, IL-1B inflam inh inactive and Giardia kill inactive.
`CC(=O)C1=C(c2ccc(C)c(C)c2)N(C(C)=O)n2c(nnc2-c2ccc(Cl)cc2)S1` gave DT40 TDP1 no CPT 4.61µM, TDP1 block inactive and DT40 TDP1 CPT 5.17µM.
For NS(=O)(=O)c1ccc(CCNC(=O)CN2CCN(c3cccc(Cl)c3)CC2)cc1 the results were DT40 TDP1 no CPT 16µM, TDP1 block inactive, ELG1 DNA repair inactive, DT40 TDP1 CPT 18µM, IL-1B inflam inh inactive and Giardia kill inactive.
COc1ccc(NS(=O)(=O)c2c(F)cc(F)c(Cl)c2F)cc1S(=O)(=O)N1CCCCC1 was read as DT40 TDP1 no CPT inactive, TDP1 block inactive, ELG1 DNA repair inactive, DT40 TDP1 CPT inactive, IL-1B inflam inh -52.7 and Giardia kill inactive.
S=C(Nc1ccccc1Cl)NC1CCN(Cc2ccccc2)CC1 was read as DT40 TDP1 no CPT 18µM, TDP1 block inactive, ELG1 DNA repair inactive, DT40 TDP1 CPT 21µM, IL-1B inflam inh inactive and Giardia kill inactive.
For C[C@]12C(=O)N(c3ccc(F)cc3)C(=O)N1[C@@H]1c3ccccc3OC[C@@H]1[C@H]2c1ccccc1 the results were DT40 TDP1 no CPT 18µM, ELG1 DNA repair inactive, DT40 TDP1 CPT inconclusive, IL-1B inflam inh inactive and Giardia kill inactive.
Screening Cc1ccc(Cl)cc1-n1c(=O)c2sc3ccccc3c2n(Cc2ccccc2)c1=O returned DT40 TDP1 no CPT 5.8µM, TDP1 block inactive and DT40 TDP1 CPT 23µM.
For COc1cccc(/C=N/NC(=O)c2[nH]nc3c2CCc2ccccc2-3)c1 the results were DT40 TDP1 no CPT 4.1µM, TDP1 block inactive, ELG1 DNA repair inconclusive, DT40 TDP1 CPT 4.1µM and Giardia kill inactive.
For Fc1cccc(Cl)c1CNc1ccc(N2CCCC2)cc1 the results were DT40 TDP1 no CPT 9.2µM, TDP1 block inactive, ELG1 DNA repair inconclusive, DT40 TDP1 CPT 2.3µM, IL-1B inflam inh inactive and Giardia kill inactive.
O=C(C1CCN(c2ncnc3c2nc2n3CCCCC2)CC1)N1CCCCC1 was read as DT40 TDP1 no CPT inconclusive, TDP1 block inactive, ELG1 DNA repair inactive, DT40 TDP1 CPT inactive, IL-1B inflam inh inactive and Giardia kill inactive.
`CCOc1ccc(-c2nc(CSCC(=O)NCCc3ccccc3)c(C)o2)cc1` gave DT40 TDP1 no CPT 18.4µM, TDP1 block inactive and DT40 TDP1 CPT inconclusive.
CC1(C(=O)Nc2ccc3nc[nH]c3c2)CCN1C(=O)C1(c2ccccc2)CCCC1 (centres undefined) was read as DT40 TDP1 no CPT inconclusive, DT40 TDP1 CPT inactive and IL-1B inflam inh inactive.
For CC1CCN(S(=O)(=O)N2CCC(C(=O)NCc3ccc(F)cc3Cl)CC2)CC1 the results were DT40 TDP1 no CPT inconclusive, DT40 TDP1 CPT inactive and IL-1B inflam inh inactive.
COC(=O)c1ccc(C(NC(=O)OCc2ccccc2)/C(C)=C/[C@@H](C)C(=O)N[C@@H](CO)Cc2ccccc2)cc1 (some centres undefined) was read as TDP1 block inactive.
CCOc1ccc(NC(=O)C2CCN(c3nc4ccccc4[nH]3)CC2)cc1 was read as DT40 TDP1 no CPT 23.1µM, TDP1 block inactive and DT40 TDP1 CPT inconclusive.
`CCCCCC(=O)N1C[C@@H](n2cc(-c3ccc(F)cc3)nn2)[C@H](O)C[C@@H]1c1ccc(Cl)cc1` gave DT40 TDP1 no CPT 11.6µM, DT40 TDP1 CPT 14.6µM and IL-1B inflam inh -55.9.
CN(C)Cc1ccccc1-c1nc(N(C)C)c2ccccc2n1 was read as DT40 TDP1 no CPT inconclusive and DT40 TDP1 CPT 12µM.
O=C1NC(=S)SC1=Cc1ccc(Cl)cc1 was read as DT40 TDP1 no CPT 21µM, DT40 TDP1 CPT inconclusive, IL-1B inflam inh inactive and Giardia kill inactive.
For COc1ccc(-c2csc(/C(C#N)=C\c3ccc(O)c([N+](=O)[O-])c3)n2)cc1OC the results were DT40 TDP1 no CPT inconclusive, TDP1 block inactive, ELG1 DNA repair 14.6µM, DT40 TDP1 CPT inconclusive, IL-1B inflam inh inactive and Giardia kill inconclusive.
`O=C1c2ccccc2-c2n[nH]c(=O)c3ccc(N4CCCCC4)c1c23` gave DT40 TDP1 no CPT 9.2µM, TDP1 block inactive, ELG1 DNA repair inconclusive, DT40 TDP1 CPT 9.2µM, IL-1B inflam inh -94 and Giardia kill inactive.
Screening Cc1nn(-c2ccccn2)c2c1C(c1c(F)cccc1Cl)C1=C(N2)c2ccccc2C1=O (centres undefined) returned TDP1 block inactive and ELG1 DNA repair 15µM.
Screening CCOC(=O)c1cc(-c2ccccc2)n(CCC(=O)Nc2nc3c(C)cccc3s2)c1C returned DT40 TDP1 no CPT 13µM, TDP1 block inactive and DT40 TDP1 CPT 13µM.
COc1ccc(CNC(=O)CCCn2nc(C)c3c(C)n(-c4ccccc4)nc3c2=O)cc1 was read as DT40 TDP1 no CPT inconclusive, TDP1 block inactive, ELG1 DNA repair inactive, DT40 TDP1 CPT inactive, IL-1B inflam inh inconclusive and Giardia kill inactive.
`COc1ccc(/C=N\NC(=O)c2ccccc2OC)cc1COc1c(F)c(F)c(F)c(F)c1F` gave DT40 TDP1 no CPT inactive, TDP1 block inactive, ELG1 DNA repair inconclusive, DT40 TDP1 CPT inactive, IL-1B inflam inh inactive and Giardia kill inactive.
For Cc1nn(C)cc1C(C)Nc1nc2nonc2nc1N1CCCCC1 (centres undefined) the results were DT40 TDP1 no CPT inactive, TDP1 block inactive, ELG1 DNA repair inactive, DT40 TDP1 CPT inactive, IL-1B inflam inh inactive and Giardia kill inactive.
Screening Cc1cccn2c(=O)c(/C=C(\C#N)C(=O)NCc3ccco3)c(N3CCCC(C)C3)nc12 (centres undefined) returned DT40 TDP1 no CPT inconclusive, TDP1 block inactive, ELG1 DNA repair inconclusive, DT40 TDP1 CPT inconclusive, IL-1B inflam inh -53 and Giardia kill inactive.
Screening O=C1NC(=S)SC1=Cc1cc(Br)ccc1O returned DT40 TDP1 no CPT inactive, DT40 TDP1 CPT 29µM, IL-1B inflam inh inconclusive and Giardia kill inactive.
